Consider 25 compounds from PubChem BioAssay.

Entries with a potency or affinity are not part of this list. Inconclusive results are not listed. Unmarked numbers belong to inactive results. No rule for the calls is given here.

A short description of this assay: non-specific cell cytotoxicity, dose response, cytotoxicity control for PAX8 inhibitor project, plate reader, dry powder samples (AID 743021). To be noted: cell line, non-specific cytotoxicity counter-screen; series mostly up to 35 µM; activity change, negative = cytotoxicity: at the top concentration. On the technique in general: A counterscreen serves to expose hits that act by an unwanted route or on another target.
`COc1ccc(/C=C2\CN(Cc3ccccc3)C/C(=C\c3ccc(OC)c(O)c3)C2=O)cc1O`: the “activity change, negative = cytotoxicity” value is -2.54%.

Regarding `O[C@@H]1[C@@H](O)C=C2CCN3Cc4cc5c(cc4[C@H]1C23)OCO5` (stereo not given in full), the “activity change, negative = cytotoxicity” value was 25%.

Turning to `CC(C1CC1)N(Cc1ccccc1)C(=S)Nc1cccc(C(F)(F)F)c1` (stereo not given), the “activity change, negative = cytotoxicity” value was 4.06%.

With `CCOC(=O)C1=CN(Cc2cccc(-c3cccnc3)c2)S(=O)(=O)N(C)C1C` (stereo not given), the “activity change, negative = cytotoxicity” value was 2.6%.

In the case of `COC1C(CO)OC(n2c3c(Cl)cccc3c3c4c(c5c6cccc(Cl)c6[nH]c5c32)C(=O)NC4=O)C(O)C1O` (stereo not given), the “activity change, negative = cytotoxicity” value is 3.92%.

As to `C=C1C(=O)[C@]23C[C@H]1CC[C@H]2[C@]1(C)[C@@H](OC(C)=O)CC[C@@](C)(C(=O)O)[C@H]1C[C@@H]3O`, the “activity change, negative = cytotoxicity” value was -32%.

As for `CN1C(=O)/C(=C\C(=O)c2cccs2)c2ccccc21`, the “activity change, negative = cytotoxicity” value was -12.2%.

For `CCn1c2ccccc2c2cc(NC(=O)c3cc(OC)cc(OC)c3)ccc21`, the “activity change, negative = cytotoxicity” value was 2.98%.

In the case of `Cc1cccc(CS(=O)(=O)c2ncc(Cl)c(C(=O)Nc3ccc(F)cc3)n2)c1`, the “activity change, negative = cytotoxicity” value is 73% [at 16 µM].

Turning to `COc1cccc(-c2nc(CS(=O)(=O)CC(=O)NCCCN3CC(C)CC(C)C3)c(C)o2)c1` (stereo not given), the “activity change, negative = cytotoxicity” value was -1.74%.

As to `CCOC(=O)/C=C/C(=O)Nc1cc(S(=O)(=O)Nc2ccc(OC)cc2)ccc1N1CCOCC1`, the “activity change, negative = cytotoxicity” value is 8.2%.

For `Cc1ccc(NC(=O)/C=C/c2ccc([N+](=O)[O-])s2)c(C)c1`, the “activity change, negative = cytotoxicity” value is -1.15%.

With `CN=c1scc(-c2cccs2)n1/N=C/c1ccccc1O`, the “activity change, negative = cytotoxicity” value was -20.4%.

With `COc1cc2c(c(OC)c1OC)-c1ccc(OC)c(=O)cc1C(NC(C)=O)CC2` (stereo not given), the “activity change, negative = cytotoxicity” value was 42%.

Regarding `C=C1C(=O)[C@@]23[C@H](O)C[C@@H]4C(C)(C)CC[C@H](O)[C@]4(C)[C@@H]2C[C@H](O)[C@@H]1[C@H]3O`, the “activity change, negative = cytotoxicity” value was 12.3%.

Regarding `Cc1ccc2nc(NNC(=O)c3ccc(S(=O)(=O)N4CCc5ccccc5C4)cc3)sc2c1`, the “activity change, negative = cytotoxicity” value is 5.89%.

On to `COc1cccc2c1C(=O)c1c(O)c3c(c(O)c1C2=O)CC(O)(C(C)=NNC(=O)c1ccc(Cl)c(Cl)c1)CC3OC1CC(N)C(O)C(C)O1` (stereo not given), for which the “activity change, negative = cytotoxicity” value was -3.99%.

With `CC[C@]1(O)C[C@@H]2CN(CCc3c([nH]c4ccccc34)[C@@](C(=O)OC)(c3cc4c(cc3OC)N(C)[C@H]3[C@@](O)(C(=O)OC)[C@H](OC(C)=O)[C@]5(CC)C=CCN6CC[C@]43[C@@H]65)C2)C1`, the “activity change, negative = cytotoxicity” value is 4.97%.

As to `COc1cccc2c1C(=O)c1c(O)c3c(c(O)c1C2=O)C[C@](O)(C(C)=O)C[C@H]3O[C@@H]1C[C@@H](N)[C@@H](O)[C@@H](C)O1`, the “activity change, negative = cytotoxicity” value is 34.6%.

With `O=C1[C@@H]2Cc3c([nH]c4ccccc34)C(c3cccc(Br)c3)N2C(=O)CN1C1CCN(Cc2ccccc2)CC1` (stereo not given in full), the “activity change, negative = cytotoxicity” value is -16.5%.

Regarding `CC(C)C(=O)N1CCN(c2ccc(NC(=O)c3ccc([N+](=O)[O-])o3)cc2Cl)CC1`, the “activity change, negative = cytotoxicity” value was 43.7%.

`COc1ccc(CC2C(=O)NC(C)C(=O)N(C)C3Cc4ccc(cc4)Oc4cc(ccc4O)CC(C(=O)NC(C)C(=O)NC(C)C(=O)N2C)N(C)C3=O)cc1` (stereo not given): the “activity change, negative = cytotoxicity” value was 39%.

`CCCCCc1c(-c2ccccc2OC)ncn1CCc1ccccc1OC`: the “activity change, negative = cytotoxicity” value is -12.4%.

As for `N#Cc1ccc(-c2ccc([C@@H]3[C@@H]4CN(S(=O)(=O)c5ccc(-c6ccccc6)cc5)C[C@H]3N4)cc2)cc1`, the “activity change, negative = cytotoxicity” value is -8.5%.

For the compound `S=C1SCN(Cc2cccnc2)CN1Cc1cccnc1`, the “activity change, negative = cytotoxicity” value was 28.4%.
